14-3-3 PPI – modulators of human 14-3-3 gamma - Raf peptide interaction; FP, 14-3-3gamma / TMR-pS259-Raf peptide binding; 160,000 compounds, 0.19% hits; P61981; inhibition, % at 40 µM; in the data active = inhibition above about 30%
Target sequence (P61981 whole entry, looked up): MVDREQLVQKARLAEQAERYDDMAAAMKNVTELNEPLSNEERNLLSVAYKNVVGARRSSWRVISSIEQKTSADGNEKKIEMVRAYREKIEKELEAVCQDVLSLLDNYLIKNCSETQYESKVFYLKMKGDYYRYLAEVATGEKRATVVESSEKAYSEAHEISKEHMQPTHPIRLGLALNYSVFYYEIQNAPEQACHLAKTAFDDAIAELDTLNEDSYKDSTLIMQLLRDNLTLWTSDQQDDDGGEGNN
Each line names hits and unclear results; the compound was inactive in the other large screens; ! = a repeat was not active. The entries come from a sample that favours hits as a whole.

COc1ccc(N=Cc2c(C)c(Cl)c(C)c([N+](=O)[O-])c2O)cc1Cl	none
C=C(C)c1ccccc1NC(=O)Cn1c(=O)sc2ccccc21	none
CSc1nc2c(c(=O)n(C)c(=O)n2C)n1CCC(C)C	none
O=S(=O)(c1ccc(F)cc1)N1CCN(Cc2cccc(F)c2)CC1	none
COc1ccc(C(C)=O)c2c(O)cccc12	none
COc1ccc2cc3cc(C(=O)N4CCC(N5CCCCC5)CC4)oc3nc2c1	14-3-3 PPI 46
CC(=O)N1CC23C=CC(CC2CC12CCCC2)O3 (configuration not stated)	none
CCCCn1c(CCNC(=O)c2ccc(F)cc2)nc2ccccc21	none
O=C(O)c1ccccc1C1=Nc2ccc(O)cc2Oc2cc(O)ccc21	14-3-3 PPI 122.7
Cc1ccc(C)c(Cn2c(CCNC(=O)c3ccc(F)cc3)nc3ccccc32)c1	none
O=C(Nc1cccc(-c2nc3ccccc3[nH]2)c1)C12CC3CC(CC(C3)C1)C2	none
CCCCSc1nnc2c(n1)OC(c1ccccc1)Nc1ccccc1-2 (configuration not stated)	none
CSC1=NC(=Cc2ccc(N(C)C)cc2)C(=O)S1	14-3-3 PPI 125.4
COc1cc(C=C2N=C(SC)SC2=O)cc(OC)c1OC	none
CCSc1nnc2c(n1)OC(c1ccc(N(CC)CC)cc1)Nc1ccccc1-2 (configuration not stated)	14-3-3 PPI 39
COc1ccc(Cl)cc1NC(=O)CSc1nnc(COc2ccc3c(c2)CCCC3)o1	none
C=CCSc1nnc2c(n1)OC(c1ccccc1C)Nc1ccccc1-2 (configuration not stated)	none
O=C(CC(c1ccccc1)c1ccccc1O)NCC1(c2ccccc2)CCCC1 (configuration not stated)	none
O=c1oc2ccccc2cc1C1=NN(c2ccccc2)C(c2ccccc2)C1 (configuration not stated)	14-3-3 PPI 54
CC1=C(C(=O)N2CCOCC2)C(c2ccccc2Br)C2=C(CC(C)(C)CC2=O)N1 (configuration not stated)	none
C/C(O)=c1/c(=O)nc2cccc3c2=c1c1ccccc1c3=O	14-3-3 PPI 35
CCC(C(=O)NCc1cccs1)N1C(=O)CSc2ccc(C(C)(C)C)cc21 (configuration not stated)	none
O=C(O)CC(C(=O)OC1CCCCC1)N1CCOCC1 (configuration not stated)	none
O=C(Nc1nc2ccccc2n1Cc1ccccc1Cl)C1CCCCC1	none
CC(C)(C)n1cnc2cc(NCc3ccncc3)ccc21	none
O=C(Cc1ccccc1)Nc1ccccc1C(=O)OCC(=O)c1ccc(Br)cc1	none
COc1ccc(CNS(=O)(=O)c2ccc(F)c(C(=O)Nc3ccc(C)c(C)c3)c2)cc1	none
COCCOC(=O)C1=C(C)NC(=O)NC1c1ccc(OC)cc1OC (configuration not stated)	none
CC1CCN(S(=O)(=O)c2cccc3nonc23)CC1	none
N#CC1Cn2c(nc3c(c2=O)C2(CCCC2)Cc2ccccc2-3)S1 (configuration not stated)	none
C=CCSc1nnc2c(n1)OC(c1cccc(O)c1)Nc1ccccc1-2 (configuration not stated)	none
CCCCCCSc1nnc2c(n1)OC(c1ccncc1)N(C(C)=O)c1ccccc1-2 (configuration not stated)	none
COc1ccc(NC(=O)c2c(C)c(-c3ccc(C)cc3)nc3ccccc23)cc1	none
CSc1nnc2c(n1)OC(c1ccccc1C)Nc1ccc(Br)cc1-2 (configuration not stated)	14-3-3 PPI 48.6
CC(=O)Oc1ccc2nc(C=Cc3ccc([N+](=O)[O-])cc3)oc(=O)c2c1	none
O=C(CCNS(=O)(=O)c1ccc(Cl)cc1)NCc1cccnc1	none
Cc1ccc(S(=O)(=O)Nc2cc3c(C(=O)OC(C)C)c(C)oc3c3ccccc23)cc1[N+](=O)[O-]	none
CC(=O)N1c2ccc(S(=O)(=O)CCC(=O)Nc3cc(C)ccc3C)cc2CC1C (configuration not stated)	14-3-3 PPI 34
Cc1ccccc1Cn1c(CCNC(=O)c2ccc(F)cc2)nc2ccccc21	14-3-3 PPI 31.6
CSc1nnc2c(n1)OC(c1ccc(Br)s1)Nc1ccccc1-2 (configuration not stated)	none
COc1cccc(N2CCN(C(=O)CCNS(=O)(=O)c3cccc4nonc34)CC2)c1	none
CCOc1cccc2c1OC1(C)CC2NC(=O)N1c1cccc(C(=O)NCc2ccccc2Cl)c1 (configuration not stated)	none
COc1ccc(C2CC(c3c(C)nc4ccc(Br)cc4c3-c3ccccc3)=NN2C(C)=O)cc1 (configuration not stated)	none
COc1ccccc1-n1c(C)nc2cc(C(=O)O)ccc21	14-3-3 PPI 40
CC(C)C1=CC23CCC4C(C)(C(=O)O)CCCC4(C)C2CC1C1C(=O)N(c2ccc(O)cc2)C(=O)C13 (configuration not stated)	none
Cc1cc(-c2ccccc2C(=O)O)on1	none
Cc1ccc2cc3cc(C(=O)N4CCC(N5CCCCC5)CC4)oc3nc2c1	none
CCOC(=O)c1c(C)oc2ccc(NS(=O)(=O)c3ccc(Cl)c([N+](=O)[O-])c3)cc12	none
COc1cccc(Oc2coc3c(CN4CCOCC4)c(O)ccc3c2=O)c1	none
Cc1nc(C)c(C(=O)O)c(-c2ccco2)c1C(=O)O	none
O=C(NCCCN1CCCC1=O)c1cc2nc(-c3ccco3)cc(C(F)(F)Cl)n2n1	none
CCSc1nnc2c(n1)OC(c1ccccc1C)Nc1ccccc1-2 (configuration not stated)	14-3-3 PPI 41
CCSc1nnc2c(n1)OC(c1ccccc1F)Nc1ccccc1-2 (configuration not stated)	none
O=C(Nc1ccc(-c2nc3ccc(C(=O)c4ccccc4)cc3[nH]2)cc1)c1ccc([N+](=O)[O-])cc1	none
CCn1cc(C(=O)NC2CCCCC2)c(=O)c2cc(S(=O)(=O)N3CCCCCC3)ccc21	none
